# From the supplement of paper PMC12350171
# Structures can show the parent of a compound that is named as a salt. Values without a mark were called inactive.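 How the source made its calls: active = AUC significantly below DMSO controls by Student t-fit with adjusted P under 0.01; inactive = not significantly reduced.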
# Test system: Haemophilus parainfluenzae
# Experiment: growth AUC normalised to DMSO control (fraction of control); higher = less growth inhibition, active = hit call of the paper
# Conditions: 20 µM
# Summary of the method: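 Three biological replicates were carried out, with OD578 read hourly for 24 h. Before inoculation at a starting OD578 of 0.01, pathogens were passaged anaerobically twice; plates were pre-reduced mGAM containing 20 μM compound and 1% DMSO, sealed with breathable membranes, and the Haemophilus parainfluenzae medium carried added hemin and NAD. Area under each growth curve was calculated by the trapezoidal rule up to the exponential-to-stationary transition and normalised to DMSO controls on the same plate.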
row,Compound,growth AUC normalised to DMSO control
1,C[C@@H](O)[C@H]1C(=O)N2C(C(=O)O)=C(SCCNC=N)C[C@H]12 [Imipenem],1.01
2,CCOC(=O)C1=C(C)NC(C)=C(C(=O)OC)C1c1cccc([N+](=O)[O-])c1 (centres undefined) [Nitrendipine],1.03
3,CCOC(=O)[C@H](CCc1ccccc1)N[C@H]1CCc2ccccc2N(CC(=O)O)C1=O [Benazepril hydrochloride],0.995
4,CCCNC(=O)NS(=O)(=O)c1ccc(Cl)cc1 [Chlorpropamide],0.995
5,CN1CCN(C2=Nc3ccccc3Oc3ccc(Cl)cc32)CC1 [Loxapine succinate],0.969
6,COc1ccc(NS(=O)(=O)c2ccc(N)cc2)nn1 [Sulfamethoxypyridazine],1.04
7,CC/C(=C(/CC)c1ccc(O)cc1)c1ccc(O)cc1 [Diethylstilbestrol],1.01
8,CCc1nc(N)nc(N)c1-c1ccc(Cl)cc1 [Pyrimethamine],0.201 (active)
9,C[C@@](Cc1ccc(O)c(O)c1)(NN)C(=O)O [Carbidopa],0.996
10,CN1C2CCCC1CC(NC(=O)c1nn(C)c3ccccc13)C2 (centres undefined) [Granisetron],1.02
11,CN(CCOc1ccc(CC2SC(=O)NC2=O)cc1)c1ccccn1 (centres undefined) [Rosiglitazone hydrochloride],1.06
12,CCc1nn(CCCN2CCN(c3cccc(Cl)c3)CC2)c(=O)n1CCOc1ccccc1 [Nefazodone hydrochloride],0.942
13,CC(=O)OC[C@H]1O[C@@H]([S-])[C@H](OC(C)=O)[C@@H](OC(C)=O)[C@@H]1OC(C)=O.CCP(CC)CC.[Au+] [Auranofin],0.189 (active)
14,COc1cc2ncnc(Nc3ccc(F)c(Cl)c3)c2cc1OCCCN1CCOCC1 [Gefitinib],0.971
15,CCCCC(CC)CN1CN(CC(CC)CCCC)CC(C)(N)C1 (centres undefined) [Hexetidine],1.08
16,CC(=O)[C@H]1CC[C@H]2[C@@H]3CC=C4C[C@@H](O)CC[C@]4(C)[C@H]3CC[C@]12C [Pregnenolone],1.01
17,O=C(Nc1ccc([N+](=O)[O-])cc1Cl)c1cc(Cl)ccc1O [Niclosamide],0.046 (active)
18,CN1CCN(C(c2ccccc2)c2ccc(Cl)cc2)CC1 (centres undefined) [Chlorcyclizine hydrochloride],0.982
19,Clc1ccc(C(Cn2ccnc2)OCc2csc3c(Cl)cccc23)c(Cl)c1 (centres undefined) [Sertaconazole nitrate],1.07
20,CN(C)CCCO[C@@H]1[C@H]2OC(C)(C)O[C@H]2O[C@@H]1[C@H](O)CO [Amiprilose hydrochloride],0.963
21,Clc1ccc(C(c2ccccc2Cl)C(Cl)Cl)cc1 (centres undefined) [Mitotane],1.01
22,CCN(CC)CCNC(C(=O)OCCC(C)C)c1ccccc1 (centres undefined) [Camylofine chlorhydrate],0.98
23,CC#C[C@]1(O)CC[C@H]2[C@@H]3CCC4=CC(=O)CCC4=C3[C@@H](c3ccc(N(C)C)cc3)C[C@@]21C [Mifepristone],0.994

row,Compound,growth AUC normalised to DMSO control
1,CN(C)CCC(c1ccccc1)c1ccccn1 (centres undefined) [Pheniramine maleate],0.999
2,CC[C@@H](CO)NCCN[C@@H](CC)CO [Ethambutol dihydrochloride],0.809
3,C[C@H](CCC(=O)O)[C@H]1CC[C@H]2[C@@H]3C(=O)C[C@@H]4CC(=O)CC[C@]4(C)[C@H]3CC(=O)[C@]12C [Dehydrocholic acid],0.972
4,O=C1c2ccccc2C(=O)C1c1ccccc1 [Phenindione],0.973
5,CCC(C)(CN(C)C)OC(=O)c1ccccc1 (centres undefined) [Amyleine hydrochloride],1.01
6,c1ccc2c(CC3=NCCN3)cccc2c1 [Naphazoline hydrochloride],1.01
7,O=C1CN(/N=C/c2ccc(-c3ccc([N+](=O)[O-])cc3)o2)C(=O)N1 [Dantrolene sodium salt],1.03
8,Cc1ccnc(NS(=O)(=O)c2ccc(N)cc2)n1 [Sulfamerazine],0.994
9,CN/C(=N\CCSCc1nc[nH]c1C)NC#N [Cimetidine],0.993
10,Cc1c(N)c(=O)n(-c2ccccc2)n1C [Ampyrone],1
11,O=C(O)c1cn(-c2ccc(F)cc2)c2cc(N3CCNCC3)c(F)cc2c1=O [Sarafloxacin],0.0521 (active)
12,"N[C@H]1CONC1=O [(S,-) Cycloserine]",0.989
13,Cc1cc2c(cc1S(N)(=O)=O)S(=O)(=O)CCC2 [Meticrane],1.04
14,CC(C)(C)NC[C@H](O)COc1ccccc1C1CCCC1 [Penbutolol sulfate],1.02
15,CN1CCN2c3ccccc3Cc3ccccc3C2C1 (centres undefined) [Mianserine hydrochloride],0.903
16,NCCNCCNCCNCCN [Tetraethylenepentamine pentahydrochloride],0.971
17,CCCCOc1cc(C(=O)NCCN(CC)CC)c2ccccc2n1 [Dibucaine],0.849
18,c1ccc(CC2=NCCN2)cc1 [Tolazoline hydrochloride],1.03
19,CN(C)CCOC(c1ccc(Cl)cc1)c1ccccn1 (centres undefined) [Carbinoxamine maleate salt],1.08
20,CCOC(=O)[C@@](C)(N)Cc1ccc(O)c(O)c1 [Methyldopate hydrochloride],0.995
21,COc1ccc(Cl)cc1C(=O)NCCc1ccc(S(=O)(=O)NC(=O)NC2CCCCC2)cc1 [Glibenclamide],0.952
22,Cc1ccc(N(CC2=NCCN2)c2cccc(O)c2)cc1 [Phentolamine hydrochloride],1.05
23,CC[C@H]1OC(=O)[C@H](C)[C@@H](O[C@H]2C[C@@](C)(OC)[C@@H](O)[C@H](C)O2)[C@H](C)[C@@H](O[C@@H]2O[C@H](C)C[C@H](N(C)C)[C@H]2O)[C@](C)(O)C[C@@H](C)[C@@H]2N[C@@H](COCCOC)O[C@H]([C@H]2C)[C@]1(C)O [Dirithromycin],0.0968 (active)

row,Compound,growth AUC normalised to DMSO control
1,CN(C)CCCN1c2ccccc2CCc2ccccc21 [Imipramine hydrochloride],0.923
2,CCN(CC)CCOC(=O)C(c1ccccc1)C1CCCCC1 (centres undefined) [Drofenine hydrochloride],0.992
3,CCN1CCC[C@H]1CNC(=O)c1c(OC)ccc(Br)c1OC [Remoxipride hydrochloride],1.04
4,Cc1cnc(C(=O)NCCc2ccc(S(=O)(=O)NC(=O)NC3CCCCC3)cc2)cn1 [Glipizide],0.995
5,CNC(=O)c1c(I)c(C(=O)NCC(=O)Nc2c(I)c(C(=O)O)c(I)c(C(=O)NCCO)c2I)c(I)c(N(C)C(C)=O)c1I [Ioxaglic acid],0.921
6,COc1ccc2[nH]c([S+]([O-])Cc3ncc(C)c(OC)c3C)nc2c1 (centres undefined) [Omeprazole],0.919
7,COc1ccc(C(Cl)=C(c2ccc(OC)cc2)c2ccc(OC)cc2)cc1 [Chlorotrianisene],0.951
8,c1ccc2[nH]c(-c3cscn3)nc2c1 [Tiabendazole],1.06
9,COc1c(N2C[C@@H]3CCCN[C@@H]3C2)c(F)cc2c(=O)c(C(=O)O)cn(C3CC3)c12 [Moxifloxacin],0.0254 (active)
10,CC(=O)N[C@@H](CS)C(=O)O [Acetylcysteine],1.07
11,CCCCOc1ccc(C(=O)CCN2CCCCC2)cc1 [Dyclonine hydrochloride],0.921
12,CC1(C)S[C@@H]2[C@H](NC(=O)[C@H](N)c3ccccc3)C(=O)N2[C@H]1C(=O)O [Ampicillin trihydrate],0.0576 (active)
13,CN[C@@H]1[C@@H](O)[C@@H](O[C@@H]2[C@@H](O)[C@H](O[C@H]3OC(CN)=CC[C@H]3N)[C@@H](N)C[C@H]2N)OC[C@]1(C)O [Sisomicin sulfate],0.864
14,Clc1ccc(C(Cn2ccnc2)OCc2ccsc2Cl)c(Cl)c1 (centres undefined) [Tioconazole],0.934
15,CC(=O)c1ccc2c(c1)N(CCCN1CCC(CCO)CC1)c1ccccc1S2 [Piperacetazine],1.09
16,CC[C@H](C)C(=O)O[C@H]1C[C@H](O)C=C2C=C[C@H](C)[C@H](CC[C@@H](O)C[C@@H](O)CC(=O)O)[C@H]21 [Pravastatin],1.09
17,CCCCOC(=O)c1ccc(O)cc1 [Butylparaben],0.97
18,CCn1cc(C(=O)O)c(=O)c2cnc(N3CCNCC3)nc21 [Pipemidic acid],0.915
19,C#C[C@]1(O)CC[C@H]2[C@@H]3CCC4=CC(=O)CC[C@@H]4[C@H]3CC[C@@]21CC [(D-) Norgestrel],0.969
20,C[C@@H]1CN(c2c(F)c(N)c3c(=O)c(C(=O)O)cn(C4CC4)c3c2F)C[C@H](C)N1 [Sparfloxacin],0.0765 (active)
21,NC(=O)N/N=C/c1ccc([N+](=O)[O-])o1 [Nitrofural],0.465 (active)
22,COc1ccc(-c2cc(=O)c3c(O)cc(O[C@@H]4O[C@H](CO[C@@H]5O[C@@H](C)[C@H](O)[C@@H](O)[C@H]5O)[C@@H](O)[C@H](O)[C@H]4O)cc3o2)cc1O [Diosmin],0.784
23,CC(CN(C)C)CN1c2ccccc2Sc2ccccc21 (centres undefined) [Trimeprazine tartrate],0.94
